Source: paper PMC7862700, “An all-to-all approach to the identification of sequence-specific readers for epigenetic DNA modifications on cytosine”

Experiments:
Assay in all cases: DAPPL (digital affinity profiling via proximity ligation, sequencing); 10 mM Tris-HCl pH 7.5, 50 mM NaCl, 1 mM DTT, 4% glycerol, room temperature, 30 min; GST-TFs on glutathione beads, 16-mer random dsDNA library, 0.1% formaldehyde crosslink after washing; high values mean tight binding
FLI1 = target: T1, FLI1 (Homo sapiens, UniProt Q01543 1-452); conditions: protein: recombinant; tags: N-terminal GST; dsDNA, one strand shown
T1 sequence: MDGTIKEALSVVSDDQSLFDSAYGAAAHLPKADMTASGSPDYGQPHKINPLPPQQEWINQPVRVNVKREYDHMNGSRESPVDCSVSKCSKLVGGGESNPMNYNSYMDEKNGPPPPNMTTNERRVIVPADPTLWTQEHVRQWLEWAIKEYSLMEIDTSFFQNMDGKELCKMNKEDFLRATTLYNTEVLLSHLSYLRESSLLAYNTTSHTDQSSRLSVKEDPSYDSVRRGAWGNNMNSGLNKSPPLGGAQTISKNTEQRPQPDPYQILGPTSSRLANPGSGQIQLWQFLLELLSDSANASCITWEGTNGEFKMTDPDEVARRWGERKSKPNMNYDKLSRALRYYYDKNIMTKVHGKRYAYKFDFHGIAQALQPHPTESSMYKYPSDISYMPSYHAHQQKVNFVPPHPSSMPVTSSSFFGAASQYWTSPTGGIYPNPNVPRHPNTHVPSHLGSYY
In short: (§1)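 A tag-only sample was pooled with DNA-barcoded human transcription factors that had been expressed in yeast as GST fusions and captured on glutathione beads. The pools were incubated for 30 min at room temperature with 200 nmole of a random double-stranded 16-mer DNA library in Tris/NaCl/DTT/glycerol buffer, then washed, crosslinked with 0.1% formaldehyde, proximity-ligated (BsaI/T4 ligase, 1 h, 37 °C), PCR-amplified and sequenced on an Illumina NextSeq500. Binding signal is each hexamer's read frequency for a factor divided by its frequency for the tag-only sample.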

ELK1 = target: T2, ELK1 (Homo sapiens, UniProt P19419 1-428); conditions: protein: recombinant; tags: N-terminal GST; dsDNA, one strand shown
T2 sequence: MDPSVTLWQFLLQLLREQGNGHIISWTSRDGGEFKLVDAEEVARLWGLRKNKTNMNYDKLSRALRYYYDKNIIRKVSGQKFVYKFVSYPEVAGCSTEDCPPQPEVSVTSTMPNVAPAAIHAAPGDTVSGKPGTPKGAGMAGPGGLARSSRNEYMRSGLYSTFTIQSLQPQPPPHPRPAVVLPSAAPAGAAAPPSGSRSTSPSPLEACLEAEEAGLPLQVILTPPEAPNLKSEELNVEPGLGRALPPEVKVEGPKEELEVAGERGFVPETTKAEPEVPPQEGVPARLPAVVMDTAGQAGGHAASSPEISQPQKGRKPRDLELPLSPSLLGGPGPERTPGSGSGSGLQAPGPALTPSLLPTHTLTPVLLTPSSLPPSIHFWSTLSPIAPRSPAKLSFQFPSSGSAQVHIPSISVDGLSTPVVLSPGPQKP
In short: as §1

GABPA = target: T3, GABPA (Homo sapiens, UniProt Q06546 1-454); conditions: protein: recombinant; tags: N-terminal GST; dsDNA, one strand shown
T3 sequence: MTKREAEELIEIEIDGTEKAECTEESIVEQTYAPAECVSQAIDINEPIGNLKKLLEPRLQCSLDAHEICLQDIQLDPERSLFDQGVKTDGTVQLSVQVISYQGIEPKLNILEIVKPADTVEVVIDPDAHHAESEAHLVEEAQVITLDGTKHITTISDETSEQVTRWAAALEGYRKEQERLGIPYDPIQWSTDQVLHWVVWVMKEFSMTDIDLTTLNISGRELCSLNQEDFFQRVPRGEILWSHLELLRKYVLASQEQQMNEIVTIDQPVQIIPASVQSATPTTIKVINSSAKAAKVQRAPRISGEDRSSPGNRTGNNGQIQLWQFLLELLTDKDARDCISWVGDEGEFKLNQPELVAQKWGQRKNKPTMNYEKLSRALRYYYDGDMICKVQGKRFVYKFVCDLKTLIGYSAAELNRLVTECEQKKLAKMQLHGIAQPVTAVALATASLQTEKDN
In short: as §1

ERG = target: T4, ERG (Homo sapiens, UniProt P11308 1-479); conditions: protein: recombinant; tags: N-terminal GST; dsDNA, one strand shown
T4 sequence: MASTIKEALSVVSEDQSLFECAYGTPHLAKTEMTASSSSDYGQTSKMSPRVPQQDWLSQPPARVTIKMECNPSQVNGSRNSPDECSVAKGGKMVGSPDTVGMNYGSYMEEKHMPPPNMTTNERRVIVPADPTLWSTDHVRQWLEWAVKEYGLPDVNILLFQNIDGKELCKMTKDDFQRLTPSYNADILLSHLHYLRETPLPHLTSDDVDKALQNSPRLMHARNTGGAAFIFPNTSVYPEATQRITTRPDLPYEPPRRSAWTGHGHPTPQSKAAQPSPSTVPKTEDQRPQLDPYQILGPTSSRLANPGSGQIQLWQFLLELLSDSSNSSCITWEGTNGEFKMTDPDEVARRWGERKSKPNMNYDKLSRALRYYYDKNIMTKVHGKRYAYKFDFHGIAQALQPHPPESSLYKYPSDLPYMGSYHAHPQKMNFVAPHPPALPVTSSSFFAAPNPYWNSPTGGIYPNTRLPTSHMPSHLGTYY
In short: as §1

ELF1 = ELF1 (Homo sapiens, UniProt P32519 1-619); conditions: protein: recombinant; tags: N-terminal GST; dsDNA, one strand shown
In short: as §1

EHF = target: T5, EHF (Homo sapiens, UniProt Q9NZC4 1-300); conditions: protein: recombinant; tags: N-terminal GST; dsDNA, one strand shown
T5 sequence: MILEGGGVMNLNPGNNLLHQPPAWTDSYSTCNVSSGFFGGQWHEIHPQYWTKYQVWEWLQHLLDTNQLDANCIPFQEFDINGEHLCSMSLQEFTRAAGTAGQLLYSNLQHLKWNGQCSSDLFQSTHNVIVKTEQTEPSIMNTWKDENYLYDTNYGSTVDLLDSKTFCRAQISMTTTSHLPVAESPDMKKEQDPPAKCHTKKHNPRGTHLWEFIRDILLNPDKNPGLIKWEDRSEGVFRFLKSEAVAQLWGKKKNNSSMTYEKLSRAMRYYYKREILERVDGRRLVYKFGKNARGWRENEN
In short: as §1

SPI1 = SPI1 (Homo sapiens, UniProt P17947 1-270); conditions: protein: recombinant; tags: N-terminal GST; dsDNA, one strand shown
In short: as §1

SPIB = SPIB (Homo sapiens, UniProt Q01892 1-262); conditions: protein: recombinant; tags: N-terminal GST; dsDNA, one strand shown
In short: as §1

ELK3 = target: T6, ELK3 (Homo sapiens, UniProt P41970 1-407); conditions: protein: recombinant; tags: N-terminal GST; dsDNA, one strand shown
T6 sequence: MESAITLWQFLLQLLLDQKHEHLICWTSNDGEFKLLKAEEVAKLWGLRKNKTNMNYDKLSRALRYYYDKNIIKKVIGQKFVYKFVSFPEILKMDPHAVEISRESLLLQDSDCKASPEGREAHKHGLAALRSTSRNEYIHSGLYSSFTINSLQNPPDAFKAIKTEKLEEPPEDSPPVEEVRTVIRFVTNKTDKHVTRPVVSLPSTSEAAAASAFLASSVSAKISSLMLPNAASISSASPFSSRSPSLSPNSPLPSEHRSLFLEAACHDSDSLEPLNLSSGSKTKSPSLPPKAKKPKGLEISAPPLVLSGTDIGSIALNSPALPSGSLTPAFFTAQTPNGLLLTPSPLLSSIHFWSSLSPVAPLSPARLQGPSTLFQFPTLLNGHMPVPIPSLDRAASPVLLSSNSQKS
In short: as §1

FEV = target: T7, FEV (Homo sapiens, UniProt Q99581 1-238); conditions: protein: recombinant; tags: N-terminal GST; dsDNA, one strand shown
T7 sequence: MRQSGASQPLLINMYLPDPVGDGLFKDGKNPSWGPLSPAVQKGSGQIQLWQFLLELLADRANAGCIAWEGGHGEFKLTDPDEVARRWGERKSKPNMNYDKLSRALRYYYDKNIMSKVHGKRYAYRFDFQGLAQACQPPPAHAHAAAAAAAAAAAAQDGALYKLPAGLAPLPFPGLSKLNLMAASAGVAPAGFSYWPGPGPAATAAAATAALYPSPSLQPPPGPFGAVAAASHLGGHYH
In short: as §1

ETV5 = ETV5 (Homo sapiens, UniProt P41161 1-510); conditions: protein: recombinant; tags: N-terminal GST; dsDNA, one strand shown
In short: as §1

HSF1 = HSF1 (Homo sapiens, UniProt Q00613 1-529); conditions: protein: recombinant; tags: N-terminal GST; chain copies: 3; dsDNA, one strand shown
In short: as §1

SPIC = target: T8, SPIC (Homo sapiens, UniProt Q8N5J4 1-248); conditions: protein: recombinant; tags: N-terminal GST; dsDNA, one strand shown
T8 sequence: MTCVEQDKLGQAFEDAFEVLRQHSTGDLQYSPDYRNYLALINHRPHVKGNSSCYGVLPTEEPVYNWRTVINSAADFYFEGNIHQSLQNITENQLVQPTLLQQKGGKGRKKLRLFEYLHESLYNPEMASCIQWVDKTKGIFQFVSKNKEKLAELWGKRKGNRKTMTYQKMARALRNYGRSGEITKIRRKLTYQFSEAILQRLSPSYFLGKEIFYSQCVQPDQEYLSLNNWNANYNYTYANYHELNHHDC
In short: as §1

ELF4 = ELF4 (Homo sapiens, UniProt Q99607 1-663); conditions: protein: recombinant; tags: N-terminal GST; dsDNA, one strand shown
In short: as §1

ELK4 = target: T9, ELK4 (Homo sapiens, UniProt P28324-2 1-405); conditions: protein: recombinant; tags: N-terminal GST; dsDNA, one strand shown
T9 sequence: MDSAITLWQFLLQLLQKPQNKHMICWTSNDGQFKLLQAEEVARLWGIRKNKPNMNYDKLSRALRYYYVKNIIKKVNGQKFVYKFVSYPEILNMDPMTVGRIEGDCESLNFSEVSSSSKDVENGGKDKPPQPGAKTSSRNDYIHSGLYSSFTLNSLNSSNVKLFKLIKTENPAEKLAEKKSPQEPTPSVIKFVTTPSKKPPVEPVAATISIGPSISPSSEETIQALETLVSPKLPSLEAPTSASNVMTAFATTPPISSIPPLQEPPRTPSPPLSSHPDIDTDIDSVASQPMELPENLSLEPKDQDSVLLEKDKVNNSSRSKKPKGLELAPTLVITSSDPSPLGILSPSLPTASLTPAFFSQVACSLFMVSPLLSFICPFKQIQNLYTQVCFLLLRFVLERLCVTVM
In short: as §1

ETV2 = target: T10, ETV2 (Homo sapiens, UniProt O00321 1-342); conditions: protein: recombinant; tags: N-terminal GST; dsDNA, one strand shown
T10 sequence: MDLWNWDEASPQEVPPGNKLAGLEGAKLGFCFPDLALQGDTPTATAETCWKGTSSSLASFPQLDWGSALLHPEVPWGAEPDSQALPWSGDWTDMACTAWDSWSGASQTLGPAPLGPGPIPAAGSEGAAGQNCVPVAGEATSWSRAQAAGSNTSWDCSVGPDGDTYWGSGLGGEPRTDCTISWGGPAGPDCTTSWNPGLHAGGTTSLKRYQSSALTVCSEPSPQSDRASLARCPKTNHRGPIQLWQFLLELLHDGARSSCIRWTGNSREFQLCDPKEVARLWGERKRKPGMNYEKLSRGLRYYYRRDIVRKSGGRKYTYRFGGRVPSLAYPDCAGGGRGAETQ
In short: as §1

ELF3 = target: T11, ELF3 (Homo sapiens, UniProt P78545 1-371); conditions: protein: recombinant; tags: N-terminal GST; dsDNA, one strand shown
T11 sequence: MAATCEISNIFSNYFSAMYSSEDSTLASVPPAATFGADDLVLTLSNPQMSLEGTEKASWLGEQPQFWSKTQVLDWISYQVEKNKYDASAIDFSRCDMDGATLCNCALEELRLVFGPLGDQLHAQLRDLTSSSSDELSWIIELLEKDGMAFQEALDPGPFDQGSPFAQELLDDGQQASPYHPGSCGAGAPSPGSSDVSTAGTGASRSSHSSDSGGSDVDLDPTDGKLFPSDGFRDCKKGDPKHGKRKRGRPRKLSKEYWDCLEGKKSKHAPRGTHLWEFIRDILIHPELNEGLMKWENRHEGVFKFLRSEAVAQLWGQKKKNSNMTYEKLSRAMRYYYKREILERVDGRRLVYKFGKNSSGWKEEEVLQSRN
In short: as §1

CRX = CRX (Homo sapiens, UniProt O43186 1-299); conditions: protein: recombinant; tags: N-terminal GST; dsDNA, one strand shown
In short: as §1

ETV1 = ETV1 (Homo sapiens, UniProt P50549 1-477); conditions: protein: recombinant; tags: N-terminal GST; dsDNA, one strand shown
In short: as §1

ELF1, sequence (P32519 whole entry): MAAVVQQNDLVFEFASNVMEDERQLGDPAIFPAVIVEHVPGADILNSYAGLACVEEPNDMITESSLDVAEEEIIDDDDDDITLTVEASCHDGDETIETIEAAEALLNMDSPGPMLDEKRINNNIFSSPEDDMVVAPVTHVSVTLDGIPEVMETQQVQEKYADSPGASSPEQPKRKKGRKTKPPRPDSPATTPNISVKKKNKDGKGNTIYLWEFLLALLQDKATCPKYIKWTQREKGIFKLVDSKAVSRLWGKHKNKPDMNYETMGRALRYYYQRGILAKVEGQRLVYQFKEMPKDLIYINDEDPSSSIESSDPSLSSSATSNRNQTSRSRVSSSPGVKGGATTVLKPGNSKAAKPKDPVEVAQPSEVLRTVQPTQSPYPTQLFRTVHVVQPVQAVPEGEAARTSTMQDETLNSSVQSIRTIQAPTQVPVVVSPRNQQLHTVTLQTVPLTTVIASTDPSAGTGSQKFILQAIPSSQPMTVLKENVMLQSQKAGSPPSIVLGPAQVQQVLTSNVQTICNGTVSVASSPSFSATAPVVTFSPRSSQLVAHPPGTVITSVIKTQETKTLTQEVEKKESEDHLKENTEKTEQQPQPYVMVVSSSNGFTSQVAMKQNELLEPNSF
ELF4, sequence (Q99607 whole entry): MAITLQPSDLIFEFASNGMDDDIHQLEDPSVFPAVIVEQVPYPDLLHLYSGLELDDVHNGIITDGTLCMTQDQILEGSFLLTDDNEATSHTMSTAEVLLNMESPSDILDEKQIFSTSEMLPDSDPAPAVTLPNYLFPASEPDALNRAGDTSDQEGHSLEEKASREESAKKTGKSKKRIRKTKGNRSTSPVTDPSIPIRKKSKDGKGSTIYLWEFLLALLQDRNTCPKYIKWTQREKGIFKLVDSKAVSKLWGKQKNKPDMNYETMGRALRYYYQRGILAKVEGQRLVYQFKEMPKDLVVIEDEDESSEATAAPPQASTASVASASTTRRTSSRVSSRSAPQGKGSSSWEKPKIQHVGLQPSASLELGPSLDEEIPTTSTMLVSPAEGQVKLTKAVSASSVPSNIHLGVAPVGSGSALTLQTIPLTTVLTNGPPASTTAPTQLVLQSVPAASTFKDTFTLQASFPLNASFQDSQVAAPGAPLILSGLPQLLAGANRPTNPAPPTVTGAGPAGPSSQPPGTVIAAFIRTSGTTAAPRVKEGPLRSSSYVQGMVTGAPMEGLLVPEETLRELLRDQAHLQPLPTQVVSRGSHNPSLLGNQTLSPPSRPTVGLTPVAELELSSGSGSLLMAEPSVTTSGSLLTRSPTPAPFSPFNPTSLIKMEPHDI
HSF1, sequence (Q00613 whole entry): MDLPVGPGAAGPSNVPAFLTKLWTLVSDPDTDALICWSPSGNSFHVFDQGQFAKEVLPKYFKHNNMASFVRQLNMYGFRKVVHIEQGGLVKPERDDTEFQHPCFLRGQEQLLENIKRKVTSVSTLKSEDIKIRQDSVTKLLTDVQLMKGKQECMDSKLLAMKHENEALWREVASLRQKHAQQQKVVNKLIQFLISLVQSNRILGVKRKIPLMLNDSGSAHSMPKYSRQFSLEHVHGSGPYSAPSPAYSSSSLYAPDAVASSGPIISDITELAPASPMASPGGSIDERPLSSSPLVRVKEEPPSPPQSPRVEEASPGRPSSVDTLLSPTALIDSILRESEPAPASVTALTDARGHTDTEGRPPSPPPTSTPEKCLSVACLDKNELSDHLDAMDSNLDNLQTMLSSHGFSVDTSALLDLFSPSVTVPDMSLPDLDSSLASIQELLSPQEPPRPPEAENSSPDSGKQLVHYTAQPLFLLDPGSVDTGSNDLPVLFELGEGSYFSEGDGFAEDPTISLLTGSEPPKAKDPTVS
SPIB, sequence (Q01892 whole entry): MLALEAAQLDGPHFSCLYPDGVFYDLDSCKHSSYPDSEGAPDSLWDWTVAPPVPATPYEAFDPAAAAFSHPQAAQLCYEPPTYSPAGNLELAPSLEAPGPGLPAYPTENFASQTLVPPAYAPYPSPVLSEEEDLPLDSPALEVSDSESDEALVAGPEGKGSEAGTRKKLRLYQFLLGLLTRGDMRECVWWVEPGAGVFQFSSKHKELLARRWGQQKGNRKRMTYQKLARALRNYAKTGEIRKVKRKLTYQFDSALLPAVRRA
CRX, sequence (O43186 whole entry): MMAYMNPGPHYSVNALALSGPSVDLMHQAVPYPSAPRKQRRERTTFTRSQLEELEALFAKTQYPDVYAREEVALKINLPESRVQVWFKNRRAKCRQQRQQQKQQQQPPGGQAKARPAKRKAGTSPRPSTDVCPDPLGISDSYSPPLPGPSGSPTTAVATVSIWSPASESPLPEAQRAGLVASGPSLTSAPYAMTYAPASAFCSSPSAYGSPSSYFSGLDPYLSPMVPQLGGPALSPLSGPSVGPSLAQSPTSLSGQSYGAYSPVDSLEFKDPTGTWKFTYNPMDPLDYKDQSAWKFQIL
ETV5, sequence (P41161 whole entry): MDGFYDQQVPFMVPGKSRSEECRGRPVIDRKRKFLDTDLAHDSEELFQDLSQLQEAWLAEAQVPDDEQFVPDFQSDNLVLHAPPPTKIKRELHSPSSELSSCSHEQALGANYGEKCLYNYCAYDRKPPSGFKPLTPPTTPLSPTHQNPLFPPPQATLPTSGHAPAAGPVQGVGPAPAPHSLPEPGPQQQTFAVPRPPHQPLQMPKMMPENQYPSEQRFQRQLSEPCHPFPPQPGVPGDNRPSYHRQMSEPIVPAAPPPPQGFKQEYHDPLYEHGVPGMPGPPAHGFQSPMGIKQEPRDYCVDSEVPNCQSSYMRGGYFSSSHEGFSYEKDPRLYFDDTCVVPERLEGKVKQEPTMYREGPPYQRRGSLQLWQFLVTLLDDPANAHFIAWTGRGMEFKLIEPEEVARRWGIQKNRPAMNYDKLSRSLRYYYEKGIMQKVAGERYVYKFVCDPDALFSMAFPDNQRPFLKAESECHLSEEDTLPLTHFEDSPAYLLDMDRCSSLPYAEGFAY
ETV1, sequence (P50549 whole entry): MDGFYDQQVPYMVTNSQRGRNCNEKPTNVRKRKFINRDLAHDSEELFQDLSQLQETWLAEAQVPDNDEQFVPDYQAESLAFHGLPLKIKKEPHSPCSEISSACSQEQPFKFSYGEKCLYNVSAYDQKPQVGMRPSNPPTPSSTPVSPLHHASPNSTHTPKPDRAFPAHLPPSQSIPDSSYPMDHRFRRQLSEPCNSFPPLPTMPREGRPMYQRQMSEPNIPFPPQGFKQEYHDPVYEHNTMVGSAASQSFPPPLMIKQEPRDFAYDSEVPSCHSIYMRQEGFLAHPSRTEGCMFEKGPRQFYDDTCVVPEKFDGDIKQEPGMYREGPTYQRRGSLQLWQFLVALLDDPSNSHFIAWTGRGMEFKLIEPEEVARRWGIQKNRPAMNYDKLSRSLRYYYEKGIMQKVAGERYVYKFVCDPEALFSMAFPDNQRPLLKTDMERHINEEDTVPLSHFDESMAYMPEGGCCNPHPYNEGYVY

Sequence: TTCCCA
- binding signal (FLI1): 1.18 fold enrichment (6-mer frequency, TF over GST control)
- binding signal (ELK1): 1.3 fold enrichment (6-mer frequency, TF over GST control)
- binding signal (GABPA): 1.2 fold enrichment (6-mer frequency, TF over GST control)
- binding signal (ERG): 1.3 fold enrichment (6-mer frequency, TF over GST control)
- binding signal (ELF1): 1.3 fold enrichment (6-mer frequency, TF over GST control)
- binding signal (EHF): 1.34 fold enrichment (6-mer frequency, TF over GST control)
- binding signal (SPI1): 1.28 fold enrichment (6-mer frequency, TF over GST control)
- binding signal (SPIB): 1.34 fold enrichment (6-mer frequency, TF over GST control)
- binding signal (ELK3): 1.17 fold enrichment (6-mer frequency, TF over GST control)
- binding signal (FEV): 1.16 fold enrichment (6-mer frequency, TF over GST control)
- binding signal (ETV5): 1.29 fold enrichment (6-mer frequency, TF over GST control)
- binding signal (HSF1): 1.08 fold enrichment (6-mer frequency, TF over GST control)
- binding signal (SPIC): 1.23 fold enrichment (6-mer frequency, TF over GST control)
- binding signal (ELF4): 1.26 fold enrichment (6-mer frequency, TF over GST control)
- binding signal (ELK4): 1.08 fold enrichment (6-mer frequency, TF over GST control)
- binding signal (ETV2): 1.13 fold enrichment (6-mer frequency, TF over GST control)
- binding signal (ELF3): 1.27 fold enrichment (6-mer frequency, TF over GST control)
- binding signal (CRX): 1.16 fold enrichment (6-mer frequency, TF over GST control)
- binding signal (ETV1): 1.2 fold enrichment (6-mer frequency, TF over GST control)
